This passage reports Potency results from ChEMBL document CHEMBL1201862, “PubChem BioAssay data set” (2004).

The structures appear in SMILES notation. Out of some 400,000 compounds screened, about 2,100 (0.53%) were called active. Roughly 14% stayed inconclusive and do not appear here. How the calls were made is not given here. Many of the other results were omitted from the sample, so actives are more common in it than they were.

Sequence of Ataxin-2 (Homo sapiens) (Q99700 whole entry): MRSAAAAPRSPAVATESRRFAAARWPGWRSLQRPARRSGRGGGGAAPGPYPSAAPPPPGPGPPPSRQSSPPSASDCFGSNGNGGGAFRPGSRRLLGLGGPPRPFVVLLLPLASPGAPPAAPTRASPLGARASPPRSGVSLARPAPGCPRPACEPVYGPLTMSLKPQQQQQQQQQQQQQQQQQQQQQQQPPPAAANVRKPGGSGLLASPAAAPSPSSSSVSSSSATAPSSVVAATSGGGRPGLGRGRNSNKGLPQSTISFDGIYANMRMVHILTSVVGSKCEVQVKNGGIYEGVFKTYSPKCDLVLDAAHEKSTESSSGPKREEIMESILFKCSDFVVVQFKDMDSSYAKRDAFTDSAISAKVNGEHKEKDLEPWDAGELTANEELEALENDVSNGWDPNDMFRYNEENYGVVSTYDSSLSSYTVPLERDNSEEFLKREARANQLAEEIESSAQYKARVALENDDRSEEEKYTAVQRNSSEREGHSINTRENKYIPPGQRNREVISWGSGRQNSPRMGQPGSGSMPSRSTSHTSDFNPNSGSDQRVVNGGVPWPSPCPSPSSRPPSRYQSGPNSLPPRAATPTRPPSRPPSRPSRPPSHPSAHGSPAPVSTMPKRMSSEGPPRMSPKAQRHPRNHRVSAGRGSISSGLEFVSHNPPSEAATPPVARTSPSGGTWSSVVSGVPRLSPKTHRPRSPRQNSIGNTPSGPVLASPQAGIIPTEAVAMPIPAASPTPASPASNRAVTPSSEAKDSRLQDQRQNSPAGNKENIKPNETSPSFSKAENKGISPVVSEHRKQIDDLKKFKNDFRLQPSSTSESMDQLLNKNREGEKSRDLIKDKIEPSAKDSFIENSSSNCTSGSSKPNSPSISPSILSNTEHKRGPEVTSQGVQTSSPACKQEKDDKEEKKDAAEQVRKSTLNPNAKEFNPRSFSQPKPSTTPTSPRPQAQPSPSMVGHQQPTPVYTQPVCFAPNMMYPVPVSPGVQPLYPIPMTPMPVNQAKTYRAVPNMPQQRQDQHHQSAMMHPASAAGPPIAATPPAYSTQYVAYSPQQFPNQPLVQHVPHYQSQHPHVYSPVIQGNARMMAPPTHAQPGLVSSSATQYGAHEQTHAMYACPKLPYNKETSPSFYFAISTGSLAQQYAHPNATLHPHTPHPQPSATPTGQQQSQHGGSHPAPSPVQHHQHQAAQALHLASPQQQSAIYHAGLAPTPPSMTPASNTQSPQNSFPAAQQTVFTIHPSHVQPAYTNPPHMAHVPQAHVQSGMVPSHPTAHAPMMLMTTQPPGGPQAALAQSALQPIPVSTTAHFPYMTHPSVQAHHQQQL

This assay concerns the target Ataxin-2 (Homo sapiens) (UniProt Q99700). The assay is described as follows: qHTS for Inhibitors of ATXN expression. In kind it is functional.
On to `CCN1CCN(c2cc(C)c3cc(NC(=O)c4cccc(OC)c4)ccc3n2)CC1`, for which the Potency result was “inactive”.
Regarding `O=[N+]([O-])c1ccc(NN=C(Oc2ccccc2)c2ccc([N+](=O)[O-])cc2)cc1`, the Potency result was “inactive”.
The entry for `Cc1nn(C)c(Sc2ccccn2)c1[N+](=O)[O-]` is “inactive”; for `CCOc1cc(/C=N/NC(=O)c2ccc3c(c2)OCCO3)cc(Br)c1O` it is “inactive”; for `CCCCC[C@H](C)N1C[C@H](COCc2ccccc2)Oc2cc(N3CCC[C@H]3CO)ccc2S1(=O)=O` it is 28.2 µM (active).
The entry for `CC1CN(c2ccc([N+](=O)[O-])c(NCCOc3ccc(Cl)cc3)c2)CC(C)N1` (centres undefined) is “inactive”; for `O=c1oc(-c2ccccc2)cc(Cl)c1Cl` it is 29.9 µM (active); for `COc1ccc(-c2c(C)c3ccc(O)c(CN4CCOCC4)c3oc2=O)cc1` it is “inactive”.
Consider `Cc1cccc(C2=NN(c3ccc(Br)cc3)[C@@H](C(=O)N3CCOC3=O)[C@@H]2c2ccccc2)c1`, for which the Potency result is “inactive”.
For `Cc1ccc(S(=O)(=O)N2CC3(O)CN(C(=O)OC(C)C)N(C(=O)OC(C)C)CC3(OC(=O)NCc3ccccc3)C2)cc1` (centres undefined) the value was 22.4 µM (active).
For `C[C@H](CO)N1C[C@H](C)[C@@H](CN(C)S(=O)(=O)c2ccc(-c3ccccc3)cc2)OCc2cn(nn2)CCCC1=O` the value was “inactive”; for `CN(C)CCNC(=O)C1CCN(Cc2cc3ccccc3n2Cc2ccccc2)CC1`, 28.2 µM (active); for `CCOC(=O)Nc1ccc2c3c(cccc13)-c1ccccc1-2`, “inactive”.
The figure for `N=C1C=CC(=C(c2ccc(N)cc2)c2ccc(N)cc2)C=C1` is 28.2 µM (active).
For the molecule `Cc1nc(Nc2cccc(Cl)c2)c2oc3ccccc3c2n1`, the Potency result is “inactive”.
In the case of `CCn1nc(NC(=O)c2cccs2)c2cc3ccccc3nc21`, the Potency result was “inactive”.
For `CCCc1cc(C(=O)Cc2nc3ccccc3s2)c(O)cc1O` the value was “inactive”; for `COc1ccc(-c2cc(C(=O)Nc3cc(S(N)(=O)=O)ccc3C)c3ccccc3n2)cc1OC`, “inactive”; for `CNc1nc(NCC2CCCCC2)c2sccc2n1`, 12.6 µM (active).
In the case of `CCCC(C)NC(=O)c1cc(S(=O)(=O)N2CCCCCC2)ccc1OC` (centres undefined), the Potency entry was “inactive”.
With `COc1ccc(Nc2cnn(-c3nc4ccccc4s3)c(=O)c2Cl)cc1`, the Potency is 25.1 µM (active).
For `COc1ccc2ccccc2c1/C=N/Nc1cccc(C(=O)O)c1`, the Potency entry is “inactive”.
For `N#Cc1cccc(-c2csc(C(O)(c3ccccc3)C(F)(F)F)n2)c1` (centres undefined) the value was 20 µM (active); for `Cc1ccc(N2C(=O)C3C(C(=O)c4ccccc4)=NN(c4ccccc4)C3C2=O)cc1` (centres undefined), “inactive”.
For `CN=C(S)N1N=C(c2ccc(C)cc2)CC1c1ccc(N(C)C)cc1` (centres undefined) the value was “inactive”.
The entry for `CCC(C)NC(=O)c1cc2c(=O)n3cccc(C)c3nc2s1` (centres undefined) is “inactive”.
As for `Nc1nc(Cl)cc(=O)n1Cc1ccc(Cl)cc1`, the Potency result was “inactive”.
For `N#CC1=C(c2ccccc2)/C(=C/c2ccccc2)OC1=O` the value was 22.4 µM (active).
For `COCCNC(=O)Nc1ccc2nc(-c3ccco3)c(-c3ccco3)nc2c1` the value was “inactive”.
